Experimental data from PubChem BioAssay (NCATS).
Values joined by “and” are separate entries in the source; they are usually repeats but may differ in a detail not shown here. Identical values can stand only once. Records with an inconclusive call do not appear. Active and inactive are the calls of the source. Unless noted, calls come from the whole dose curve; as a rule, active = well fitted curve in the direction sought with a large enough effect; inconclusive = small, poorly fitted or top-dose-only effect, or another doubt; inactive = no such curve, though single readings can be large; an effect the other way counts as inactive or inconclusive.

Tests used:
[1] = Cell Viability - BJ (AID 421; calls by dose curve;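 note: potency is the fitted concentration of half-maximal effect; cells exposed to compound for 40 hours at 37 °C before readout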); details: BJ fibroblast viability, qHTS
Summary of the method: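 Normal human BJ foreskin fibroblasts, 1500/well in complete medium, treated 40 hr at 37 °C. Cellular ATP by CellTiter-Glo luminescence; normalized to DMSO and 100 uM tamoxifen, AC50 from Hill fit.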

[2] = Cell Viability - HepG2 (AID 433; calls by dose curve;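 note: potency is the fitted concentration of half-maximal effect; potency for ATP loss meaning cytotoxicity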); details: qHTS
Summary of the method: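 HepG2 cells, 1500 per well, treated 40 hr at 37 °C in complete medium; viability from intracellular ATP by CellTiter-Glo luminescence. Normalized to DMSO and 100 uM tamoxifen; AC50 from Hill fit of qHTS concentration-response.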

[3] = Cell Viability - MRC5 (AID 434; calls by dose curve;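 note: potency is the fitted concentration of half-maximal effect; potency reflects cytotoxicity seen as loss of intracellular ATP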); details: MRC5 lung fibroblast viability, qHTS
Summary of the method: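 MRC5 normal human lung fibroblasts, 1500 cells/well, exposed to compound for 40 hr at 37 C. Cellular ATP was read by CellTiter-Glo luminescence; data normalized to DMSO and 100 uM tamoxifen, with AC50 from Hill fits.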

[4] = Cell Viability - SK-N-SH (AID 435; calls by dose curve;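 note: potency is the fitted concentration of half-maximal effect; compound exposure lasted 40 h at 37 °C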); details: SK-N-SH neuroblastoma cell viability qHTS
Summary of the method: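 SK-N-SH neuroblastoma cells (1500/well) treated 40 h at 37 °C in complete medium; viability read as cellular ATP by CellTiter-Glo luminescence. Normalized to DMSO and 100 uM tamoxifen; AC50 from Hill fits of qHTS concentration-response.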

[5] = Cell Viability - NIH 3T3 (AID 541); details: NIH 3T3 cell viability, qHTS; activity change, negative = cytotoxicity: at 92.2 µM (top of the series);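 note: plate controls were DMSO alone for no effect and tamoxifen positive control for full effect; nearly all actives have a fitted effect of over 25% in size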
Summary of the method: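 NIH 3T3 mouse embryo fibroblasts (1000 cells/well) were plated in complete medium and treated with compound for 40 hr at 37 °C. Viability was read as intracellular ATP by CellTiter-Glo luminescence; AC50 values came from Hill-equation fits of concentration-response data.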

[6] = Cell Viability - HUV-EC-C (AID 542); details: HUV-EC-C endothelial cell viability, qHTS; series mostly up to 92.2 µM; note: % is set by controls: 0 for no effect and ±100 for the full control effect; nearly all actives have a fitted effect of over 35% in size
Summary of the method: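 HUV-EC-C normal human vascular endothelial cells, 1000 cells/well, pre-incubated 5 hr at 37 °C, then exposed to compounds for 40 hr at 37 °C in complete medium. Viability measured as intracellular ATP by CellTiter-Glo luminescence; AC50 from Hill fits.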

[7] = Cell Viability - H-4-II-E (AID 543); details: H-4-II-E rat hepatoma viability; series mostly up to 92.2 µM; note: % is set by controls: 0 for no effect and ±100 for the full control effect; nearly all actives have a fitted effect of over 35% in size
Summary of the method: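 Rat hepatoma H-4-II-E cells (1500/well) were plated, incubated 5 hr at 37 °C, then exposed to compounds for 40 hr at 37 °C. Cellular ATP was read by CellTiter-Glo luminescence; AC50 came from Hill-equation fits of concentration-response data.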

[8] = Cell Viability - SH-SY5Y (AID 544); details: SH-SY5Y neuroblastoma cell viability; viability change, negative = cytotoxic: at 92.2 µM (top of the series); note: nearly all actives have a fitted effect of over 55% in size
Summary of the method: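 Human neuroblastoma SH-SY5Y cells (1500/well) in complete medium were exposed to compounds for 40 hr at 37 °C; intracellular ATP was then quantified by CellTiter-Glo luminescence after 20 min at room temperature. AC50 came from Hill-equation concentration-response fits.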

[9] = Cell Viability - Renal Proximal Tubule (AID 545); details: renal proximal tubule cells viability; at 91.7 µM (top of the series), primary cells of rat origin unless noted; note: nearly all actives have a fitted effect of over 40% in size
Summary of the method: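 Rat renal proximal tubule primary cells, 1000/well, exposed to compounds for 40 hr at 37 °C in complete medium; cellular ATP read by CellTiter-Glo luminescence. AC50 from concentration-response fitted with standard Hill equation.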

[10] = Cell Viability - Mesenchymal (AID 546); details: mesenchymal cells viability, qHTS; series mostly up to 91.7 µM;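 note: cells exposed to compound for 40 hours before reading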
Summary of the method: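 Human kidney mesenchymal cells from normal renal glomeruli, 1000 cells/well, rested 5 hr at 37 °C, then treated 40 hr at 37 °C in complete medium. Cellular ATP read by CellTiter-Glo luminescence; AC50 from Hill-equation fits.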

[11] = Cellular Toxicity (caspase-3) Jurkat (AID 655); details: Jurkat caspase-3 activation, luminescence, DMSO = 0%, tamoxifen = 100%; at 92.2 µM (top of the series);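 note: cells exposed to compound for 16 h at 37 °C before reading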
Summary of the method: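 Jurkat cells (5000/well) in complete medium exposed 16 h at 37 C; caspase-3/7 activity read by Caspase-Glo luminescence after 20 min at room temperature. Normalized to DMSO and 100 uM tamoxifen; AC50 from Hill fits.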

[12] = Cellular Toxicity (caspase-3) HUV-EC-C (AID 656); details: HUV-EC-C cells, caspase-3 activation (apoptosis), vehicle = 0, 100 µM tamoxifen = 100%; series mostly up to 92.2 µM
Summary of the method: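 HUV-EC-C cells (1000/well) in complete medium, compound-treated 16 h at 37 °C; caspase-3/7 activity read by Caspase-Glo 3/7 luminescence. Normalized to DMSO (basal) and 100 uM tamoxifen (100%); AC50 from Hill-equation concentration-response fits.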

[13] = qHTS Assay for Identification of Small Molecule Inducers of Hypoxia Response (AID 2120; active = well fitted curve in the direction sought with a large enough effect in the signal ratio, with a control signal flat, not every such curve was filed as active; the % refers to the signal ratio; note: 0% is about no effect); details: hypoxia response reporter cells, beta-lactamase ratio readout; series mostly up to 104 µM
Summary of the method: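 HRE-beta-lactamase reporter in CellSensor HRE-bla ME-180 cells, 2500 cells/well in Opti-MEM with 0.5% dialyzed FBS; compounds tested as titration series, 17 h at 37 degrees C. CCF4 substrate 2.5 h at room temperature; AC50 from 460/530 nm ratio.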

[14] = qHTS assay for small molecule agonists of retinoid X receptor alpha signaling (AID 588544); details: HEK293T RXRa-UAS-bla, beta-lactamase reporter, 18 h; 530 nm emission
[15] = qHTS assay for small molecule antagonists of retinoid X receptor alpha signaling (AID 588546; active = well fitted inhibition curve with a large enough effect in the signal ratio, with a control signal flat, not every such curve was filed as active; the % refers to the signal ratio;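 note: cells stimulated with 9-cis-retinoic acid as agonist; % is set by controls: 0 for no effect and ±100 for the full control effect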); details: HEK293T RXRa-UAS-bla, beta-lactamase ratio, antagonist mode; measured here: W530 green channel, cytotoxicity proxy
Summary of the method: (§1)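 Beta-lactamase reporter inhibition, read as CCF4 fluorescence ratio (ex 405, em 460/530 nm) after 2 h at RT. HEK293T UAS-bla cells, 2500/well, were stimulated with 9-cis-RA at 500 or 100 nM final alongside test compound for 18 h at 37 C.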

[16] = molecular target: Retinoic acid receptor RXR-alpha (Homo sapiens) (UniProt P19793); assay: as above; details: HEK293T RXRa-UAS-bla, beta-lactamase ratio, antagonist mode
Retinoic acid receptor RXR-alpha (Homo sapiens), sequence (P19793 whole entry, looked up): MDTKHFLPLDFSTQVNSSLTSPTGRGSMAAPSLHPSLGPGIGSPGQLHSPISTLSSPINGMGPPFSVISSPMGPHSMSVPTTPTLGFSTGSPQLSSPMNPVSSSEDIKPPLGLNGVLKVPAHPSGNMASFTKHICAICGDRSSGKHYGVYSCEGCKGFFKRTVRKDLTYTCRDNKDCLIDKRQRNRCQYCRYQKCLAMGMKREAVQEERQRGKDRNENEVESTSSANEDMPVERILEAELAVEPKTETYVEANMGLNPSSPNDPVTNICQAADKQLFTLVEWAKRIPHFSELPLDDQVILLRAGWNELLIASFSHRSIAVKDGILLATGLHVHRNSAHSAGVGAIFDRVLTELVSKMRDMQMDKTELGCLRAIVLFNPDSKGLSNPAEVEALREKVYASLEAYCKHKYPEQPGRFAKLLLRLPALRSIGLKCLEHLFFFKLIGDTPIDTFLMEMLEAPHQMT
Summary of the method: as §1

[17] = molecular target: Peroxisome proliferator-activated receptor alpha (Homo sapiens) (UniProt Q07869); assay: qHTS assay for small molecule agonists of the peroxisome proliferator-activated receptor alpha (PPARalpha) signaling pathway (AID 651778); details: PathHunter PPARalpha complementation, chemiluminescence, 6 h; stronger effect = higher value; note: % of control where 0% means no effect
Peroxisome proliferator-activated receptor alpha (Homo sapiens), sequence (Q07869 whole entry, looked up, the tested form may be a part): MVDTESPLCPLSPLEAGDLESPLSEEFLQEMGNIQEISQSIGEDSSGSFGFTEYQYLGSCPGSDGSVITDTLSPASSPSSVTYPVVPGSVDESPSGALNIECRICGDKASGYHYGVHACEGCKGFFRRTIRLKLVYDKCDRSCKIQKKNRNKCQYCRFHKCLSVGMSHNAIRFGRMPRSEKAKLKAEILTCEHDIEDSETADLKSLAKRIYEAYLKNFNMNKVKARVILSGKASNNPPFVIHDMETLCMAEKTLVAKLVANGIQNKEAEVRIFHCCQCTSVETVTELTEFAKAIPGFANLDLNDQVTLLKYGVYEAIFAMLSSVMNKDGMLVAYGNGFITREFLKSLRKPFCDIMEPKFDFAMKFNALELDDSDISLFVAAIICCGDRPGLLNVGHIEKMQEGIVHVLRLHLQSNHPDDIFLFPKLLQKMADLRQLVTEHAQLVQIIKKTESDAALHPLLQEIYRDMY
Summary of the method: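 Enzyme-fragment complementation assay in which ligand-bound PPARalpha translocates and forms an active enzyme that generates chemiluminescence. Cells were plated overnight, exposed to compound for 6 hr at 37 C, and then given detection reagent for 60 min at room temperature.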

[18] = qHTS assay for small molecule agonists of the antioxidant response element (ARE) signaling pathway measured by Nrf2-dependant transcriptional activity - cell viability counter screen (AID 720653; active = well fitted curve in the direction sought with a large enough effect in the repeat runs; an effect the other way counts as inactive or inconclusive; note: % is set by controls: 0 for no effect and ±100 for the full control effect); details: ARE-bla HepG2 viability, CellTiter-Glo ATP luminescence, 16 h; stronger effect = lower value
Summary of the method: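 ARE-bla HepG2 cells treated with compounds for 16 h at 37C; this counter screen measures viability as intracellular ATP by CellTiter-Glo luminescence after 30 min at room temperature.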

[19] = qHTS assay for cell viability of HEK293 cells (AID 743288); details: ATP luminescence (CellTiter-Glo), 18 h; max response: stronger effect = lower value; note: % is set by controls: 0 for no effect and ±100 for the full control effect; nearly all actives have a fitted effect of over 50% in size
Summary of the method: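 Parental HEK293 cells, 2,000 per well, preincubated at least 5 h at 37 C, then exposed to compounds in DMSO for 18 h at 37 C. Viability by CellTiter-Glo ATP luminescence after 30 min at room temperature.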

[20] = qHTS assay for cell viability of the p53RE-bla HCT-116 cell line (AID 743292); details: p53RE-bla HCT-116 viability, ATP luminescence, 16 h; series mostly up to 95 µM; note: % is set by controls: 0 for no effect and ±100 for the full control effect; nearly all actives have a fitted effect of over 55% in size
Summary of the method: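 ATP-based luminescence, 16 h compound exposure at 37 C, p53RE-bla HCT-116 cells at 4,000/well.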

COc1ccc(N)cc1
0.204% and 7.89%: max response [15]
14.8% and 16.7%: max response [14]
inactive: Potency [1] > 92 µM | Potency [2] > 92 µM | Potency [3] > 92 µM | Potency [4] > 92 µM | activity change, negative = cytotoxicity [5] -5.61% | Potency [6] | Potency [7] | Potency [8] | activity change, negative = cytotoxicity [9] 0.402% and -5.11% | outcome [10] | caspase-3 activation [11] 2.07% and 0.631% | outcome [12] | outcome [13] | max response [16] -1.34% and 19.9% | max response [17] -0.77% and -1.08% | max response [18] 6.52% and -14.8% | max response [19] 2.27% and -1.78% | Potency [20]

CC(C)(c1ccccc1)c1ccc(O)cc1
-10.3% and -15.2%: max response [14]
inactive: Potency [1] > 92 µM | Potency [2] > 92 µM | Potency [3] > 92 µM | Potency [4] > 92 µM | activity change, negative = cytotoxicity [5] -17.8% | Potency [6] | Potency [7] | Potency [8] | activity change, negative = cytotoxicity [9] -9.32% | outcome [10] | caspase-3 activation [11] 11.6% | outcome [12] | outcome [13] | max response [16] -3.65% | max response [17] -2.53% and 0.007% | max response [18] 9.52% and -12.4% | max response [19] -13.3% and 1.83% | Potency [20]
-11.5%: max response [15]

OCC(Br)CBr (stereo not given)
-6.01%: max response [15]
inactive: Potency [1] > 92 µM | Potency [2] > 92 µM | Potency [3] > 92 µM | Potency [4] > 92 µM | activity change, negative = cytotoxicity [5] -14.7% | Potency [6] | Potency [7] | Potency [8] | activity change, negative = cytotoxicity [9] 0.652% | outcome [10] | caspase-3 activation [11] 0.101% | outcome [12] | outcome [13] | max response [16] 1.29% | max response [17] -5.97% | max response [18] -0.194% | max response [19] 6.86% | Potency [20]
-16%: max response [14]

S=C=Nc1cccc2ccccc12
-0.704%: max response [15]
inactive: Potency [1] > 92 µM | Potency [2] > 92 µM | Potency [3] > 92 µM | Potency [4] > 92 µM | activity change, negative = cytotoxicity [5] 1.16% | Potency [6] | Potency [7] | Potency [8] | activity change, negative = cytotoxicity [9] 4.87% | outcome [10] | caspase-3 activation [11] 1.77% | outcome [12] | outcome [13] | max response [16] 3.59% | max response [17] 5.47% | max response [18] -2.47% | max response [19] 0.149% | Potency [20]
6.51%: max response [14]

CN=C=S
inactive: Potency [1] > 92 µM | Potency [2] > 92 µM | Potency [3] > 92 µM | Potency [4] > 92 µM | activity change, negative = cytotoxicity [5] 7.36% | Potency [6] | Potency [7] | Potency [8] | activity change, negative = cytotoxicity [9] -2.52% | outcome [10] | caspase-3 activation [11] -1.9% | outcome [12] | outcome [13] | max response [16] 0.0175% and -8.56% | max response [17] -2.7% and -1.5% | max response [18] 4% and -4.66% | max response [19] -4.04% and -6.57% | Potency [20]
-16.3% and -0.556%: max response [15]
-13.3% and 3.16%: max response [14]

BrCCBr
-10.6% and -9.29%: max response [15]
inactive: Potency [1] > 92 µM | Potency [2] > 92 µM | Potency [3] > 92 µM | Potency [4] > 92 µM | activity change, negative = cytotoxicity [5] -25.3% | Potency [6] | Potency [7] | Potency [8] | activity change, negative = cytotoxicity [9] -6.16% | outcome [10] | caspase-3 activation [11] -0.244% | outcome [12] | outcome [13] | max response [16] 9.69% and -0.139% | max response [17] -2.04% and -4.02% | max response [18] 2.36% and -0.33% | max response [19] 2.15% and 1.92% | Potency [20]
-0.875% and -18.5%: max response [14]

C=C(Cl)Cl
-3.44%: max response [15]
-17.1%: max response [14]
inactive: Potency [1] > 92 µM | Potency [2] > 92 µM | Potency [3] > 92 µM | Potency [4] > 92 µM | activity change, negative = cytotoxicity [5] 0.633% | Potency [6] | Potency [7] | Potency [8] | activity change, negative = cytotoxicity [9] -2.22% | outcome [10] | caspase-3 activation [11] 0.59% | outcome [12] | outcome [13] | max response [16] -1.27% | max response [17] -2.47% | max response [18] -2.66% | max response [19] -0.763% | Potency [20]

CCCCCCCC(=O)Cl
inactive: Potency [1] > 92 µM | Potency [2] > 92 µM | Potency [3] > 92 µM | Potency [4] > 92 µM | activity change, negative = cytotoxicity [5] 5.37% | Potency [6] | Potency [7] | Potency [8] | activity change, negative = cytotoxicity [9] -1.44% | outcome [10] | caspase-3 activation [11] -0.927% | outcome [12] | outcome [13] | max response [16] 17.7% | max response [17] 1.85% | max response [18] 7.34% | max response [19] -11% | Potency [20]
12.8%: max response [14]
-7.27%: max response [15]
